In PubChem BioAssay (NCI) one finds growth data, which are given here for 74 molecules.

Molecules are shown by their SMILES. The panel holds about 83,000 compounds, 20% with a hit somewhere; the sample as a whole holds those more often.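 Cells were grown in 96-well plates and exposed to the test compound at a single concentration for 48 hours; results are reported as percent growth, with values below 10 considered active.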 Values without a mark were called inactive. Active and inactive are the calls of the source.

For this assay, the system named is MDA-MB-468 breast. Kind of assay: NCI-60 one-dose screen, 48 h (100 = growth as untreated, 0 = no growth, -100 = all killed). To be noted: 10 µM unless noted.

In the case of `CCN(CC)CCCNCc1cc(-c2ccccc2)nc2cc(Cl)ccc12`, the growth is -25.7% (active).

Turning to `C#CC#CC#CC#CC#CC#CC#CC#CC[C@H]1OC[C@@H](COC(=O)O[C@@H](C(=O)O[C@H]2C[C@@]3(O)[C@@H](OC(=O)c4ccccc4)[C@@H]4[C@]5(OC(C)=O)CO[C@@H]5C[C@H](O)[C@@]4(C)C(=O)[C@H](OC(C)=O)C(=C2C)C3(C)C)[C@@H](NC(=O)c2ccccc2)c2ccccc2)O1`, the growth was 14.2%. As for `O=S(=O)(Nc1ccc(Cl)c(Cl)c1)c1ccc(-c2cnc(C3CC3)o2)cc1`, the figure is 7.72% (active); as for `CC/C=C\C[C@H]1C/C=C2/C(=O)C=C[C@H]2C/C=C\CCCC(=O)O1`, 31.7%.

For `CN1CCN(CCCCCN=c2cc3c(=O)n(CCCCCN4CCN(C)CC4)c(=O)c4c(NCCCCCN5CCN(C)CC5)cc5c(O)n(CCCCCN6CCN(C)CC6)c(=O)c2c5c4-3)CC1`, the growth is -50.8% (active). On to `N#Cc1c(-c2ccc(Cl)cc2)cc(-c2cc(O)ccc2O)nc1N`, for which the growth was 19.4%. The value for `C#CC#CC#CC#CC#CC#CC#CC#CC[C@H]1OC[C@H](COC(=O)O[C@@H](C(=O)O[C@H]2C[C@@]3(O)[C@@H](OC(=O)c4ccccc4)[C@@H]4[C@]5(OC(C)=O)CO[C@@H]5C[C@H](O)[C@@]4(C)C(=O)[C@H](OC(C)=O)C(=C2C)C3(C)C)[C@@H](NC(=O)c2ccccc2)c2ccccc2)O1` was 19.3%; that for `Cc1ccc2c(-c3cc(-c4ccccc4)nc(N)c3C#N)cc(=O)oc2c1` was 103%; that for `C=CCN(CC#N)CC=C` was 101%. Consider `O=C(/C=C/c1csc(Br)n1)NO`, for which the growth is 19%.

For the molecule `CC(C)C[C@@H](C(=O)N[C@H](C(=O)OC1CCCC1)c1ccccc1)[C@H](O)C(=O)NO`, the growth was 16.9%. As for `CN1C(=O)/C(=C/c2ccc(C(=O)Nc3ncc(Cc4ccc(F)cc4)s3)cc2)SC1=S`, the figure is 25.2%. As for `CCN(CCCCCCN1CC(=O)N(CCCCCCN(CC)Cc2ccccc2OC)CC1=O)Cc1ccccc1OC`, the figure is 84%; as for `COc1cnc2c(c1)C(=O)c1c-2n(CCCBr)c(=O)c2cc([N+](=O)[O-])ccc12`, -15.8% (active); as for `Cn1/c(=N\N=C\c2ccccc2OCCO)sc2ccccc21`, 103%. As for `C=C[C@@]1(C)CC(=O)[C@@H](C(C)(C)c2cn(C)c3ccc(Br)cc23)C[C@@H]1O[Si](C)(C)C(C)(C)C`, the figure is 100%; as for `Cc1nc(/N=C(\N)NC(=O)Nc2cccc(Cl)c2)sc1C`, 55.2%. On to `O=C(c1ccccc1)C(Br)C(Br)c1ccccc1` (centres undefined), for which the growth is 72.3%. As for `CC(C)=CCc1cc(O)cc2c1OC(C=C(C)C)C1=C2C(=O)C2=C(C1=O)S(=O)(=O)CCN2` (centres undefined), the figure is -31.2% (active). With `CCOC(=O)/C=C1/SC(=Nc2ccc(C#N)cc2)N(Cc2ccco2)C1=O`, the growth is 27.5%. The value for `Cc1nccc2c3ccc(OCc4cn(-c5ccc(Cl)cc5)nn4)cc3n(CC(C)C)c12` was -1.72% (active); that for `COC1=C(OC)C(=O)c2ccccc2C1=O` was -34% (active). Take `O=C1CCCC=CC[C@H]2C=C(Cl)C(=O)C2=CC[C@H](CCCCC(F)(F)F)OC(=O)CCCC=CC[C@H]2C=C(Cl)C(=O)C2=CC[C@H](CCCCC(F)(F)F)OC(=O)CCCC=CC[C@H]2C=C(Cl)C(=O)C2=CC[C@H](CCCCC(F)(F)F)O1`: the growth is 59.9% [6.25 µM]. As for `COc1ccc2cc(-c3nn(-c4ccc(C(=O)O)cc4)cc3CO)ccc2c1`, the figure is 109%. The value for `O=C(NCCCNc1cc(-c2cn(-c3ccccc3)nc2-c2cccc(O)c2)ccn1)c1ccc(F)cc1` was -41.4% (active); that for `CC(=O)Oc1ccccc1C(=O)Nc1cc(C(C)C)ccc1C` was -5.42% (active). As to `Cc1ccc(/C=C2\SC(=S)N(c3ccc(F)cc3)C2=O)o1`, the growth was 69.6%. As for `C=C(C)[C@@H]1CC[C@]2(C(=O)O)CC[C@]3(C)[C@H](CC[C@@H]4[C@@]5(C)C[C@@H](CC#Cc6ccc(Cl)cc6)C(=O)C(C)(C)[C@@H]5CC[C@]43C)[C@@H]12`, the figure is 16.9%. `O=C(/C=C/c1ccccn1)c1ccc(OCc2nnc(-c3ccc(Cl)cc3)o2)cc1`: the growth was -37.7% (active).

`O=c1c2cccc3c(NC4CCCCC4)ccc(c32)c2nc3ccccc3n12`: the growth was -4.69% (active).

Take `O=C(O)c1cn(C2CC2)c2cc(N3CCN(Cc4ccc5ccccc5c4O)CC3)c(F)cc2c1=O`: the growth is 39.2%.

Consider `Cc1cccc(NC(=O)CCc2ccc(N3C(N)=NC(N)=NC3(C)C)cc2)c1`, for which the growth is 39.9%. The value for `COc1cccc(C2C(C#N)=C(N)Oc3cc(OC)ccc32)c1` (centres undefined) was 41.4%; that for `COc1ccc(OC)c(NC2=C(Cl)C(=O)C(C)=C(C)C2=O)c1` was -31.6% (active); that for `CCN1/C(=C\c2cc[n+](CC)c3ccccc23)C=Cc2ccccc21` was -9.93% (active). Turning to `C[C@@H](O)[C@H]1C(=O)N2C(C(=O)O)=C(SC3CN[C@H](C(=O)N(C)C)C3)[C@H](C)[C@H]12` (some centres undefined), the growth was 100%. As for `O=C1c2ccccc2C(=O)c2c1oc1c2c(=O)[nH]c2ccc(Cl)cc21`, the figure is -32.4% (active); as for `C=C1CCC2C3(C)COC(c4ccc(SC)cc4)OC3CCC2(C)C1C/C=C1/C(=O)OCC1O` (centres undefined), 77.4%; as for `C/C(=C\CCc1ccoc1)CC/C=C(\C)CCCNc1ccc(F)cc1`, 89.8%. Take `COc1ccc2nc3c(cc2c1)C(=O)CC(c1ccccc1)C3` (centres undefined): the growth was 68.3%. For the molecule `C=CCCCCOc1ccccc1-c1cnc(OCCCCC=C)n1C`, the growth was 25.5%. The value for `CS(=O)(=O)c1ccc(-c2nn(-c3ccccc3)cc2/C=C/C(=O)c2ccc(Br)cc2)cc1` was 91.4%; that for `O=C(c1ccc(O)c(Br)c1)c1ccc(O)c(Br)c1` was 106%; that for `COc1cc(-c2nn(-c3ccc(C)cc3)cc2C(=O)O)ccc1O` was 121%. The value for `Cc1cc(=O)n2n1-c1ccc(Cl)cc1NC(=O)C2` was 101%; that for `Oc1ccccc1-c1nnc(Cn2c(Cc3cccc4ccccc34)nc3ccccc32)o1` was 105%. In the case of `O=C(Nc1ccc(Oc2cccc(F)c2)c(Cl)c1)c1cccnc1`, the growth is -9.22% (active). As for `CC12CCC3C4(C)COC(c5ccccc5Cl)OC4CCC3(C)C1CC(C1=CCOC1=O)O2` (centres undefined), the figure is 24.9%; as for `C[C@H](c1nc2ccc(N)cc2[nH]1)[C@H]1CC[C@H]2[C@@H]3CCC4=CC(=O)CC[C@]4(C)[C@H]3CC[C@]12C`, 68.1%. The value for `Cc1csc(-c2ccc3c(c2)COC3(CCCN(C)C)c2ccc(F)cc2)c1` (centres undefined) was 31.1%; that for `Cc1[nH]c2ncnc(Oc3ccc(NC(=O)Nc4ccc(Cl)c(C(F)(F)F)c4)cc3)c2c1C` was 69.5%; that for `CNCc1cccc2c1OCCCCCCC(C)(O)CC(C)(C)S(=O)(=O)c1ccc(cc1)-c1cnc(N)c(n1)C(=O)N2` (centres undefined) was -54.1% (active). The value for `COc1cc(-c2nc3occn3c2-c2ccnc(NCCCNS(=O)(=O)c3ccccc3)n2)ccc1F` was 5.92% (active); that for `COc1ccc(/C=c2\c(=O)n(-c3ccccc3)c3nn4c(n23)=NNC42CCCCC2)cc1` was 110%; that for `Nc1c(C(=O)Nc2cccc3ccncc23)sc2nc3c(cc12)C(=O)CCC3` was -12.6% (active). As to `CC(C)CSc1nc(-c2ccc(F)cc2)c(C#N)c(N2CCCCC2)n1`, the growth was 101%. Consider `Cc1nn(CC(=O)O)c2c1C(=O)CC(C)(C)C2`, for which the growth is 106%. Take `COc1ccc(C2[C@@H](c3ccccc3)C(=O)N2c2cc(OC)c(OC)c(OC)c2)cc1F` (some centres undefined): the growth was -4.41% (active). The value for `C=CCn1c(SCC(=O)Nc2ccc(C(=O)/C=C/c3cc4cc(OC)ccc4nc3Cl)cc2)nnc1-c1ccc(Br)cc1` was 85.7%. The value for `COc1cc(-c2n[nH]nc2-c2ccccn2)cc(OC)c1OC` was 104%. As for `O=C1c2cccc(NCCN=Cc3cc([N+](=O)[O-])ccc3O)c2C(=O)c2c(NCCN=Cc3cc([N+](=O)[O-])ccc3O)cccc21`, the figure is 43.4%; as for `Cc1ccc(-c2cc(O)c(-c3ccc(C)cc3C)cc2O)c(C)c1`, 46.5%; as for `COc1cc2ncn3c(=O)c4c5c(sc4nc3c2cc1OC)CCCCC5`, 107%. On to `O=C(/C=C/c1ccc(Cl)cc1)/C=C/c1cc2ccccc2[nH]c1=O`, for which the growth was 55.9%. Take `CCCNNC(=O)c1ccc(CNC(=O)/C=C/c2ccccc2)cc1`: the growth is 54.5% [2.5 µM]. For `O=C(NCCNc1cc(-c2cn(-c3ccccc3)nc2-c2cccc(O)c2)ccn1)Nc1cc(C(F)(F)F)cc(C(F)(F)F)c1`, the growth was 93.6%. As for `Cc1cccc(/C=C2\CN(C(=O)OC(C)(C)C)C/C(=C\c3cccc(C)c3)C2=O)c1`, the figure is 103%.

With `COc1ccc(/C=N\NC(=O)c2ccc3nc(-c4ccc(Br)cc4)[nH]c3c2)cc1`, the growth was 32.1%.

On to `C/C(Cc1ccc(Cl)cc1)=C(/c1ccc(Cl)cc1)c1ccc(OCCN(C)C)cc1`, for which the growth is 17.2%.

`C=C(C)[C@@H]1CC[C@]2(COC(=O)c3ccccc3C(=O)O)CC[C@]3(C)[C@H](CC[C@@H]4[C@@]5(C)CC[C@H](OC(=O)c6ccccc6C(=O)O)C(C)(C)[C@@H]5CC[C@]43C)[C@@H]12`: the growth was -22.5% [100 µM] (active). As to `Cc1cc(NC(=O)NC(=O)c2ccccc2N(C)C)ccc1Oc1ncc(Br)cn1`, the growth was -2.54% (active). For the molecule `C=CCOC(=O)C1=C(C)NC2=C(C(=O)CC(C)(C)C2)C1c1ccc(OC)cc1` (centres undefined), the growth is 110%.

As to `COc1ccc(/C(=N\N)C(=O)c2ccccc2)cc1` (tested in a mixture with another compound), the growth was 89%. The value for `COc1cc(-c2nc3ccc(-c4nnc(SCC(=O)Nc5ccc(C(C)=O)cc5)o4)cc3[nH]2)cc(OC)c1OC` was 101%.
